VDR inh = vitamin D3 receptor (human) inhibition; 400,000 compounds, 0.93% hits; VDR-SRC2-3 peptide fluorescence polarization, 2 h; Potency, µM, without a hit: max response, negative = inhibition, most hits filed as inhibitors; P11473; further: on the % scale 0 is the no-effect control and ±100 the full control effect
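VDR–SRC2-3 interaction, FP format. Cmpds 23 nl via pintool, brief spin, 2 h ambient incubation.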
PLK1 PBD block = blocks phosphopeptide binding to human PLK1 polo-box domain; Plk1 PBD binding of FITC phosphopeptide, fluorescence polarization; Potency, µM, without a hit: max response, negative = inhibition, most hits filed as inhibitors; 360,000 compounds, 2.8% hits; AID 720504; further: series mostly up to about 57 µM; on the % scale 0 is the no-effect control and ±100 the full control effect; nearly all actives have a fitted effect of over 65% in size
TSG101-PTAP inh = blocks PTAP/TSG101 interaction to inhibit HIV-1 budding; Q99816; Fluorescence polarization, FITC-PTAP peptide / Tsg101 binding; Potency, µM (series often up to 115 µM), inactives show at the top dose activity change, negative = inhibition, most hits filed as inhibitors; 340,000 tested, under 10 active; active means well fitted inhibition curve with a large enough effect in the main read-out, with a control signal flat, not every such curve was filed as active; inconclusive means small, poorly fitted or top-dose-only effect, or effect the other way, or a change in a side signal; inactive means no such curve, though single readings can be large or run the other way; further: % of control where 0% means no effect
Target sequence (Q99816 whole entry, looked up): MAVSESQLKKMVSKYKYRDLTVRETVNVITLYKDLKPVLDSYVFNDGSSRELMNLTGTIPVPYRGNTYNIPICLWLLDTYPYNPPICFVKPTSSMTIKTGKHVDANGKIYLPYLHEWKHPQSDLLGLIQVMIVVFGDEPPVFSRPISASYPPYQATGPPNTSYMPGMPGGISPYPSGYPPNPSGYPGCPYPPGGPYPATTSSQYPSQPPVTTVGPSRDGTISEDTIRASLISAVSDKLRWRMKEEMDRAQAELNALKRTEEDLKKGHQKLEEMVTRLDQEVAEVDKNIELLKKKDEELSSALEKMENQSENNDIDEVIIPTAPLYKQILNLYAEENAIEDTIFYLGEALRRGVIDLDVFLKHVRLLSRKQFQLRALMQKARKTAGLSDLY
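Compounds were pin-transferred onto Tsg101 binding domain (10 uM final) in HEPES pH 7.5 buffer, then FITC-PTAP peptide was added at 50 nM final. After 20 min at RT, polarization reported peptide displacement across a qHTS concentration series.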
USP1-UAF1 inh = USP1/UAF1 (human) deubiquitinase inhibition. Potency, µM (highest dose often 57.1 µM), inactives show top-dose activity change, negative = inhibition, actives largely listed as inhibitors. recombinant USP1/UAF1, Ub-Rhodamine cleavage fluorescence. O94782. 390,000 compounds, 0.23% hits; further: on the % scale 0 is the no-effect control and ±100 the full control effect; nearly all actives have a fitted effect of over 60% in size
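USP1/UAF1 complex at 1 nM was preincubated with compound for 15 min at room temperature, then Ub-Rho substrate (150nM final) was added. Fluorescence (480/540 nm) was read kinetically, 6 reads every 60 seconds.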
GCN5L2 inh = blocks human GCN5L2 histone acetyltransferase. Q92830. GCN5L2 HAT assay, ThioGlo1 CoA-SH fluorescence. Potency, µM (series often up to 58.9 µM), without a hit: at the highest dose activity change, negative = inhibition, actives largely listed as inhibitors. 390,000 compounds, 0.21% hits; further: on the % scale 0 is the no-effect control and ±100 the full control effect
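Enzyme at 20nM final was mixed with library compounds for 15 min at room temperature. Peptide H3(1-25) at 75uM, acetyl-CoA at 70uM and ThioGlo1 at 50uM were then added. Plates were read immediately and after 20 min (Ex340nm/Em540nm).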
* marks the source's active call; other numbers are inactive results. Only some compounds are listed: those with a hit (about 3% of all), similar ones and a draw of the others. Unless noted, the call rests on the fitted dose curve; in most records, active means well fitted curve in the direction sought with a large enough effect; inconclusive means small, poorly fitted or top-dose-only effect, or another doubt; inactive means no such curve, though single readings can be large; an effect the other way counts as inactive or inconclusive. Potency means the concentration at half of the fitted maximal effect.

CC(=O)Nc1ccc(S(=O)(=O)NCC(CCC(=O)O)C(F)(F)F)cc1 (stereo unspecified) was read as VDR inh inconclusive, PLK1 PBD block 13.4µM*, TSG101-PTAP inh -1.8%, USP1-UAF1 inh -10.7% and GCN5L2 inh -6.5%.
Screening CCc1nnc(NC(=O)c2nc(S(=O)(=O)Cc3ccc(C)cc3)ncc2Cl)s1 returned VDR inh 22.4µM*, PLK1 PBD block 23.8µM*, TSG101-PTAP inh -0.5%, USP1-UAF1 inh -14.6% and GCN5L2 inh -1.2%.
CS(=O)(=O)N(CC(=O)NCc1ccc2c(c1)OCO2)Cc1ccccc1 was read as VDR inh inconclusive, PLK1 PBD block 8.44µM*, TSG101-PTAP inh -6.6%, USP1-UAF1 inh -21.4% and GCN5L2 inh -8.9%.
Screening CC(C)(C)OC(=O)NC(Cc1ccccc1)C(=O)NC1COC2CC(n3ccc(=O)[nH]c3=O)OC12 (stereo unspecified) returned VDR inh -13.1%.
`COCCCNC(=O)C1CCCN(S(=O)(=O)c2ccc3c(c2)oc(=O)n3C)C1` (stereo unspecified) gave VDR inh -6.4%, USP1-UAF1 inh inconclusive and GCN5L2 inh -4.3%.
Screening COc1cc(OC)c(NC(=O)C(Cc2ccccc2)NS(=O)(=O)c2cccc3nsnc23)cc1Cl (stereo unspecified) returned VDR inh -6.0%, USP1-UAF1 inh -14.8% and GCN5L2 inh -16.9%.
For CCSc1nc(-c2ccccc2)c(C#N)c(=O)[nH]1 the results were VDR inh -2.8%, PLK1 PBD block -4.6%, TSG101-PTAP inh -7.3%, USP1-UAF1 inh -22.6% and GCN5L2 inh -7.3%.
`NC(=O)c1ccc[n+](CCC[n+]2cccc(C(N)=O)c2)c1` gave VDR inh 1.2%, PLK1 PBD block inconclusive, TSG101-PTAP inh -8.6%, USP1-UAF1 inh -9.6% and GCN5L2 inh -0.1%.
`COc1ccccc1CNCCS(=O)(=O)NN1CCOCC1` gave VDR inh -16.4%, PLK1 PBD block 10.6µM*, TSG101-PTAP inh -1.3%, USP1-UAF1 inh -24.1% and GCN5L2 inh -17.8%.
Screening CC(C)CC(=O)NNC(=S)Nc1ccc(S(N)(=O)=O)cc1 returned VDR inh -8.8%, PLK1 PBD block 23.8µM*, TSG101-PTAP inh 0.5%, USP1-UAF1 inh -2.2% and GCN5L2 inh 0.2%.
`COC(=O)c1ccc(N2CCC(C)CC2)c(N)c1` gave VDR inh inconclusive, PLK1 PBD block 21.2µM*, TSG101-PTAP inh -5.4%, USP1-UAF1 inh 0.3% and GCN5L2 inh -10.6%.
For Cc1ccc(NS(=O)(=O)c2ccc(OCC(=O)NCC3CCCO3)cc2)cc1 (stereo unspecified) the results were VDR inh -4.9%, PLK1 PBD block 29.9µM*, TSG101-PTAP inh -1.1%, USP1-UAF1 inh -19.4% and GCN5L2 inh 8.3%.
Screening COc1ccc(NC(=S)NC(NC(=O)CCl)C(Cl)(Cl)Cl)c([N+](=O)[O-])c1 (stereo unspecified) returned VDR inh 89.1µM*, PLK1 PBD block 11.9µM*, TSG101-PTAP inh -7.0%, USP1-UAF1 inh inconclusive and GCN5L2 inh -17.8%.
`Cc1ccc(CCNC(=O)C2CCN(S(=O)(=O)c3ccc4c(ccn4C)c3)CC2)cc1` gave VDR inh -2.9%, USP1-UAF1 inh -26.7% and GCN5L2 inh -7.5%.
For CCN=C1S/C(=C\c2cn(C(C)=O)nc2-c2ccccc2)C(=O)N1CC the results were VDR inh 10.8%, PLK1 PBD block 2.7%, TSG101-PTAP inh -2.8%, USP1-UAF1 inh -22.3% and GCN5L2 inh -10.4%.
`Cc1cc(/C=C2/NC(=O)NC2=O)c(C)n1-c1ccc(C#N)cc1` gave VDR inh inconclusive, PLK1 PBD block 18.9µM*, TSG101-PTAP inh 0.2%, USP1-UAF1 inh -5.5% and GCN5L2 inh -9.1%.
For O=C(COC(=O)C1CCC(=O)N1)Nc1ccccc1OC(F)F (stereo unspecified) the results were VDR inh 0.2%, PLK1 PBD block -4.4%, TSG101-PTAP inh -4.4%, USP1-UAF1 inh -15.9% and GCN5L2 inh 3.0%.
Cc1cnc(NC(=O)COc2ccccc2)s1 was read as VDR inh -0.8%, PLK1 PBD block 29.9µM*, TSG101-PTAP inh -11.6%, USP1-UAF1 inh -1.5% and GCN5L2 inh -7.3%.
Screening O=C(CCCn1c(=O)[nH]c2ccccc2c1=O)N1CCN(c2ccccc2)CC1 returned VDR inh 3.6%, USP1-UAF1 inh -3.1% and GCN5L2 inh -2.2%.
O=C(CN(C1CCCCC1)S(=O)(=O)c1ccccc1)NCC1CCCO1 (stereo unspecified) was read as VDR inh -3.4%, PLK1 PBD block -0.8%, TSG101-PTAP inh -0.2%, USP1-UAF1 inh -9.0% and GCN5L2 inh -4.7%.
COc1ccc(Nc2cc(C)c3c(O)cccc3n2)cc1 was read as VDR inh inconclusive, PLK1 PBD block 26.7µM*, TSG101-PTAP inh -1.4%, USP1-UAF1 inh -21.0% and GCN5L2 inh -2.3%.
For O=C(O)c1cc(-c2ccc(/C=C3\NC(=O)N(c4ccc(Cl)cc4)C3=O)o2)ccc1Cl the results were VDR inh -27.2%, PLK1 PBD block 11.9µM*, TSG101-PTAP inh -4.5%, USP1-UAF1 inh inconclusive and GCN5L2 inh -6.2%.
`CCN(Cc1ccccc1)C(=O)Cn1ncc2c(=O)oc3ccc(C)cc3c21` gave VDR inh -15.2%, USP1-UAF1 inh 10.9% and GCN5L2 inh 1.2%.
For COC(=O)c1cc(=O)nc2sc(-c3cccs3)nn12 the results were VDR inh -0.3%, PLK1 PBD block -6.6%, TSG101-PTAP inh -2.5%, USP1-UAF1 inh -17.4% and GCN5L2 inh -12.6%.
Screening COc1ccccc1-c1nnc(SCc2ccccn2)n1C returned VDR inh 3.2%, PLK1 PBD block -8.0%, USP1-UAF1 inh -17.6% and GCN5L2 inh 2.6%.
For O=C(O)COc1ccccc1/C=C1\SC(=S)N(/N=C/c2ccccc2O)C1=O the results were VDR inh inconclusive, PLK1 PBD block 21.2µM*, TSG101-PTAP inh -1.9%, USP1-UAF1 inh -12.5% and GCN5L2 inh -12.1%.
Screening COc1cccc(C(=O)O/N=C(\N)c2ccccn2)c1OC returned VDR inh inconclusive, PLK1 PBD block 23.8µM*, TSG101-PTAP inh -2.6%, USP1-UAF1 inh -13.1% and GCN5L2 inh -9.4%.
Screening O=[N+]([O-])c1ccc2c(c1)[nH]c(=S)n2-c1ccccc1 returned VDR inh -12.4%, PLK1 PBD block 5.97µM*, TSG101-PTAP inh 0.5%, USP1-UAF1 inh 5.2% and GCN5L2 inh -12.1%.
`COc1ccccc1N1CCN(CC(O)COc2ccc(Cl)c(C)c2)CC1` (stereo unspecified) gave VDR inh 7.9%, USP1-UAF1 inh inconclusive and GCN5L2 inh -0.5%.
